From PubChem BioAssay come the findings set out here.

Active and inactive are the calls of the source. Unless noted, the rule behind the calls is not given here.

In assay [1] the test system is XIP peptide (Xip251-270) binding. Kind of assay: XIP fragment 251-270 binding compounds – biochemical, small-molecule microarray, fluorescence 635/667 nm, 0.1 µg/mL protein, primary screen (AID 1182). As to conditions: fluorescent protein binding, 635 nm, higher = more signal, called active from +8 up or from −8 down.
For a further assay, the system named is XIP peptide (Xip251-270). Kind of assay: compounds binding XIP fragment 251-270 – biochemical, small-molecule microarray, fluorescence 635/667 nm, 0.5 µg/mL protein, primary screen (AID 1183). As to conditions: fluorescence 635 nm, higher = more signal.
A short description of assay [2]: blood-stage malaria parasite viability loss – strain 3D7, DAPI fluorescence, 100 nL, primary screen (AID 1184).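 Note: parasites grown inside human red blood cells in medium with human serum.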 The note with it: P. falciparum 3D7 growth, 3 d, higher = more signal.
Assay [3] deals with Homeobox protein Hox-A13 (Mus musculus) (UniProt Q62424). Kind of assay: disruptors of Hoxa13 oligonucleotide interaction – biochemical, fluorescence polarization, labeled oligonucleotide, primary screen (AID 1185). The note with it: Hoxa13:DNA binding, 15 min, higher = more signal, called active from +8 up or from −8 down. In general terms: Fluorescence polarisation rises when a labelled molecule tumbles more slowly, as on binding a larger partner.

Assay [4] in a line: blockers of DNA damage checkpoint Chk1 activation – imaging, HeLa, hydroxyurea, phospho-Chk1 antibody, percent positive cells, primary screen (AID 1186). The note with it: hydroxyurea-induced phospho-Chk1 immunofluorescence imaging, higher = more signal.
Assay [5] in a line: blockers of DNA damage checkpoint Chk1 activation – imaging, HeLa, hydroxyurea, phospho-Chk1 nuclear intensity, primary screen (AID 1187). The note with it: hydroxyurea-induced phospho-Chk1 immunofluorescence imaging, higher = more signal.

Chain of Homeobox protein Hox-A13 (Mus musculus) (Q62424 whole entry, looked up): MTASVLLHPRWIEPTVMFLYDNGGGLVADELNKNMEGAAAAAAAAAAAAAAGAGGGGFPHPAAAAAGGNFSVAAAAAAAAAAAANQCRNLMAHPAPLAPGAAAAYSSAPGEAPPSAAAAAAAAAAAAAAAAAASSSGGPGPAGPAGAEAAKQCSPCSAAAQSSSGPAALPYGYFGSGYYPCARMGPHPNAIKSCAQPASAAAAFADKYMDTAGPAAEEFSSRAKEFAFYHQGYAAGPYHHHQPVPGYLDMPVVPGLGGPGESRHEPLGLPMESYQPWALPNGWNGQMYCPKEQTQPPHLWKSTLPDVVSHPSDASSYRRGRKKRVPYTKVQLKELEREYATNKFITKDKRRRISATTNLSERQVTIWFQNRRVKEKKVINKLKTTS

Turning to `CO[C@H]1O[C@H](CO)[C@@H](OC(=O)Nc2ccccc2-c2ccccc2)[C@H](OC(=O)Nc2ccc3c(c2)OCO3)[C@H]1OC(=O)Nc1ccc2c(c1)OCO2`, the composite z-score in assay [1] is 0.886 (inactive); with XIP peptide (Xip251-270) it was 0.892. For the same compound, the z-score in assay [2] is -1.6; in assay [3], -9.89 (active); in assay [4], -0.356 (inactive); in assay [5], -0.272 (inactive).

As for `CC(C)(C)N1CC=CC23O[C@@H]4C=CCOC(=O)[C@@H]4[C@H]2C(=O)N(CCCCCCO)[C@@H]3C1=O` (stereo partly drawn), the results for the composite z-score (in assay [1]; in the assay on XIP peptide (Xip251-270)) were -0.196 (inactive) and 0.448, respectively. Besides, the z-score is -0.429 in assay [2], -4.45 (inactive) in assay [3], -0.156 (inactive) in assay [4] and -0.43 (inactive) in assay [5].

Regarding `C=CCN1Cc2ccccc2[C@H]2OC(c3ccc(OCCCO)cc3)=N[C@@]2(CC=C)C1=O`, the composite z-score in assay [1] is 0.808 (inactive); in the assay with XIP peptide (Xip251-270) it was 0.746. Also, the z-score in assay [2] was -2.15; in assay [3] it was -3.06 (inactive); in assay [4] it was -0.39 (inactive); in assay [5], -0.0236 (inactive).

In the case of `C=CCN1C(=O)[C@@]2(O[C@@H](CCn3cc([C@H](O)c4ccccc4)nn3)[C@H]([Si](C)(C)c3ccc(OC)cc3)[C@H]2C)c2cc(N3CCC3=O)ccc21`, the composite z-score in assay [1] was -0.0195 (inactive); in the assay with XIP peptide (Xip251-270), -0.114. Besides, the z-score in assay [2] was -2.1; in assay [3], -5.38 (inactive); in assay [4] it was -0.108 (inactive); in assay [5], 0.582 (inactive).

As to `COCCOC(=O)N1C(=O)[C@@]2(c3cc(C#CC4=CCCCC4)ccc31)[C@H](C(=O)N1CCCCCCC1)[C@H]1C(=O)O[C@H](c3ccccc3)[C@H](c3ccccc3)N1[C@@H]2c1ccc(O)cc1`, the results for the composite z-score (in assay [1]; with XIP peptide (Xip251-270)) were 0.179 (inactive) and 0.695, respectively. The z-score was -1.72 in assay [2], 2.25 (inactive) in assay [3], -0.525 (inactive) in assay [4] and -0.932 (inactive) in assay [5].

With `O=C(CS)NCCCCCNC(=O)[C@@H]1C[C@@H]2C(=O)N3CCC[C@H]3C(=O)N2[C@@H]1c1cccc(OCCO)c1`, the composite z-score is 2.29 (inactive) in assay [1] and 0.839 with XIP peptide (Xip251-270). The z-score in assay [2] was 1.05; in assay [3], -3.61 (inactive); in assay [4] it was 1.25 (inactive); in assay [5] it was 0.575 (inactive).

With `O=C1OCC=C[C@H]2OC34C=CCN(c5ccc(Cl)cc5)C(=O)[C@H]3N(CCO)C(=O)[C@@H]4[C@@H]12` (stereo partly drawn), the figures for the composite z-score (in assay [1]; in the assay with XIP peptide (Xip251-270)) were -0.0292 (inactive) and -0.457, respectively. In addition, the z-score is 1.05 in assay [2], -2.74 (inactive) in assay [3], -0.435 (inactive) in assay [4] and -0.457 (inactive) in assay [5].

`COC(=O)C(CC#Cc1ccc2c(c1)[C@]1(C(=O)N2)[C@H](c2ccccc2OCCO)N2[C@H](c3ccccc3)[C@H](c3ccccc3)OC(=O)[C@H]2[C@@H]1C(=O)NC[C@H](O)c1ccccc1)C(=O)OC`: the composite z-score was 1.8 (inactive) in assay [1] and 0.777 in the assay on XIP peptide (Xip251-270). Further, the z-score in assay [2] is -2.22; in assay [3], -1.59 (inactive); in assay [4], -0.124 (inactive); in assay [5], -0.553 (inactive).

Turning to `COC(=O)[C@@]1(Cc2ccc(F)cc2)[C@H]2c3cc(C(=O)N4CCCC4)n(CCN4CNCC4=O)c3C[C@H]2CN1C(=O)c1ccccc1`, the composite z-score in assay [1] is 0.207 (inactive); in the assay on XIP peptide (Xip251-270) it was 0.632. Further, the z-score is -1.65 in assay [2], -5.84 (inactive) in assay [3], 0.191 (inactive) in assay [4] and 0.44 (inactive) in assay [5].

For the compound `O=C1C2C=CC(C(O)c3ccccc3)N(Nc3ccccc3F)C2C(=O)N1c1ccccc1` (stereo not drawn), the composite z-score is 1.07 (inactive) in assay [1] and 0.726 with XIP peptide (Xip251-270). The z-score in assay [2] was 0.199; in assay [3], -3.79 (inactive); in assay [4], 0.237 (inactive); in assay [5], 0.0511 (inactive).

Turning to `O=C1OCC=C[C@H]2OC34C=CCN(Cn5nnc6ccccc65)C(=O)[C@H]3N(CCCO)C(=O)[C@@H]4[C@@H]12` (stereo partly drawn), the results for the composite z-score (in assay [1]; in the assay on XIP peptide (Xip251-270)) were 0.206 (inactive) and 0.155, respectively. Besides, the z-score in assay [2] is -1.88; in assay [3] it was -1.9 (inactive); in assay [4], -0.242 (inactive); in assay [5], -0.228 (inactive).

With `CC(C)[Si](C#C[Si](C(C)C)(C(C)C)C(C)C)(O[C@H](C)c1cn([C@H](CO)Cc2ccccc2)nn1)C(C)C`, the composite z-score is 0.183 (inactive) in assay [1] and 0.348 with XIP peptide (Xip251-270). Moreover, the z-score in assay [2] is 0.67; in assay [3], -0.249 (inactive); in assay [4] it was -0.258 (inactive); in assay [5], -0.36 (inactive).

Turning to `[N-]=[N+]=NCc1ccccc1[C@@H]1OC(c2ccc(OCCCO)cc2)=N[C@]1(CCS(=O)(=O)c1ccccc1)C(=O)NCC(O)CO` (stereo partly drawn), the composite z-score in assay [1] was 2.02 (inactive); in the assay on XIP peptide (Xip251-270), 0.831. Further, the z-score was -2.26 in assay [2], -1.52 (inactive) in assay [3], -0.519 (inactive) in assay [4] and -0.524 (inactive) in assay [5].
